# Measurements reported in PMC4336329 (PLoS ONE, 2015).
# Screen size: about 310,000 compounds; about 14,000 (4.5%) showed an effect of 50% or more. Effects have a minus sign here. What follows is part of a selection rich in strong results, with near analogues and random picks from the rest.
# Target: human ether-à-go-go-related gene (hERG) potassium channel (human, UniProt Q12809)
# Assay: primary screen, population patch clamp on CHO cells stably expressing hERG; higher = less effect of the substance
# 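Further: peak tail current of the secondary pulse compared with the same well before compound.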
# Chain of human ether-à-go-go-related gene (hERG) potassium channel (Q12809 whole entry, looked up): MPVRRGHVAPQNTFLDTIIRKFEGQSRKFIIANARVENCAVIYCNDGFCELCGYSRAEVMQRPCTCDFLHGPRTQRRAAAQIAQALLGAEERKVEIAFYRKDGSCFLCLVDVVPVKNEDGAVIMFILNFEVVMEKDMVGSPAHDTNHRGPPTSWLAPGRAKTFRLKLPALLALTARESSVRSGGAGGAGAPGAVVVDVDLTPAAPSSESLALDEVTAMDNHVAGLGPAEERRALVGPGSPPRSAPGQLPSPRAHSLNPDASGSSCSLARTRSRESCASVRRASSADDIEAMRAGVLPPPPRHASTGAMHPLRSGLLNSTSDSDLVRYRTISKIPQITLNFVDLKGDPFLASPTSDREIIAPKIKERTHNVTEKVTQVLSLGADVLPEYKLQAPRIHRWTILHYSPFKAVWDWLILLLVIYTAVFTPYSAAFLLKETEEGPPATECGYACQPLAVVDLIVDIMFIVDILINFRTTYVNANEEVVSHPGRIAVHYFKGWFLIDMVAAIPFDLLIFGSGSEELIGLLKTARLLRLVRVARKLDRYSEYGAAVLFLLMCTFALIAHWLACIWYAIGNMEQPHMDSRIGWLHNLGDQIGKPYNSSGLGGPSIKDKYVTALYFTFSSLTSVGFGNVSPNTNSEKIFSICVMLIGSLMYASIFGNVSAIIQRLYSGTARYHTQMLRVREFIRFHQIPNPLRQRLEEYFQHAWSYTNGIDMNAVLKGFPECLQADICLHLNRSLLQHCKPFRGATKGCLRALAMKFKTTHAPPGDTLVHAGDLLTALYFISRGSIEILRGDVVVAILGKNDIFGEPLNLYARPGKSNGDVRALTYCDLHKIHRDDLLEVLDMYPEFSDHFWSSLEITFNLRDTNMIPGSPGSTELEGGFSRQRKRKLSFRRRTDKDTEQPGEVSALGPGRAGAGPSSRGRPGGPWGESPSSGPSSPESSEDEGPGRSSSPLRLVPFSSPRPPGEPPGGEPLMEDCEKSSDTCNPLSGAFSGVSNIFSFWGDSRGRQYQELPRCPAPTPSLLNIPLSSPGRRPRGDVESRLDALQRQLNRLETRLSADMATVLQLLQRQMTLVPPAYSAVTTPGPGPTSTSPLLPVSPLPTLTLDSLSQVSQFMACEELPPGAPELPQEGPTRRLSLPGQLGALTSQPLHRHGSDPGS
row,SMILES,"hERG current change (%, negative = inhibition) at 10uM"
1,CCOC(=O)N1CCN(S(=O)(=O)N2CCCC(C(=O)NCCCN3CCCCC3)C2)CC1 (stereo not drawn),10%
2,COc1ccc(S(=O)(=O)N(CCCN2CCOCC2)Cc2ccc(OC)c(OC)c2)cc1,-39.9%
3,O=C(NNC(=O)C1CCN(Cc2cccc(F)c2)CC1)c1cccc(Cl)c1,-8.28%
4,Nc1nc(COC(=O)C2CCN(C(=O)c3ccc(Cl)cc3)CC2)nc(Nc2ccccc2)n1,-67.8%
5,O=C(N/C(=C\c1ccc([N+](=O)[O-])cc1)C(=O)N1CCCCC1)c1ccco1,-70.3%
6,CCOC(=O)C1CCCc2c1[nH]c1c(C(=O)O)cccc21 (stereo not drawn),13.3%
7,c1ccc(N2N=C(c3cccs3)CC2c2ccco2)cc1 (stereo not drawn),2.24%
8,CCOc1ccc(C2/C(=C(\O)c3ccc4c(c3)OCCO4)C(=O)C(=O)N2CCCN2CCOCC2)cc1OC (stereo not drawn),3.69%
9,CC(C)(C)c1nn(-c2ccccc2)c2[nH]c(=O)c(CNCc3ccc4c(c3)OCO4)cc12,-17.9%
10,Cc1c(NC(=O)CSc2nnnn2-c2ccc(C(=O)O)cc2)c(=O)n(-c2ccccc2)n1C,20.8%
11,O=C(O)CSc1nc(-c2ccccc2)nc2c1CCCC2,12.8%
12,CCOC(=O)C1CCN(c2ccc([N+](=O)[O-])cc2)CC1,-68.9%
13,Cl.OC(COCc1cccs1)CN1CCCCCC1 (stereo not drawn),-21.9%
14,CCOC(=O)C1(Cc2ccc(OC)cc2)CCN(C(=O)CCN2CCCC2=O)CC1,-3.22%
15,COc1ccc(C)cc1NC(=O)CN1CCN(c2ccccn2)CC1,-11.7%
16,O=C(CN1CCOCC1)Nc1ccc([N+](=O)[O-])cc1Br,-43.7%
17,COc1cc(C)c(NC(=S)Nc2cccc(Cl)c2)cc1OC,6.72%
18,Cc1cccn2c(CN[C@@H]3CCCC[C@H]3c3ccccc3)c(C(=O)N3CCOCC3)nc12,-12.9%

row,SMILES,"hERG current change (%, negative = inhibition) at 10uM"
1,CC(=O)NCc1nnc2c3ccccc3c(-c3ccccc3)nn12,-31.9%
2,CCCP(=O)(CC(=O)N(CC)CC)c1ccccc1 (stereo not drawn),12%
3,CCOC(=O)c1ccccc1N/C=C/C(=O)c1cccs1,-14.9%
4,CCCCC1=CC2=CC(=O)C(C)(OC(=O)CC)C(=O)C2=CN1Cc1ccc(OC)cc1 (stereo not drawn),-55.1%
5,CCOC(=O)c1ccc(NC(=O)COc2ccccc2OC)cc1,2.1%
6,CC(=O)N1CCN(Cc2nc3cc(NC(=O)c4ccccc4)ccc3n2C)CC1,15.8%
7,CCOC(=O)CC(NS(=O)(=O)Cc1ccccc1)c1ccc(C)cc1 (stereo not drawn),-5.46%
8,COc1ccccc1Nc1nc(NCC2CCCO2)c2ccccc2n1.Cl (stereo not drawn),-59.6%
9,CCC1CCCCN1CCCNC(=O)CNC(=O)c1nn(-c2ccc(OC)c(Cl)c2)c(=O)c2ccccc12 (stereo not drawn),-39.4%
10,COc1ccc(NC(C)=O)cc1NC(=O)CN1CCN(C2c3ccccc3-c3ccccc32)CC1,3.55%
11,Clc1cccc(Cl)c1OCCCCN1CCCCC1.O=C(O)C(=O)O,-40.8%
12,O=C(CCN1C(=O)[C@@H]2Cc3ccccc3CN2C1=O)NCc1ccccc1,-12%
13,C=CCSc1ncnc2sc(C)c(C)c12,9.87%
14,CCCCN(CC)Cc1ccc(CNC(=S)Nc2ccccc2F)o1,-16.3%
15,CCCCNC(=O)N1CCN(c2ccnc3cc(Cl)ccc23)CC1,-78.2%
16,O=[N+]([O-])c1cc(F)c(N2CCCCC2)cc1Br,-3.83%
17,COCCCNc1nc2c(c(=O)[nH]c(=O)n2C)n1CC(O)COc1cccc(C)c1 (stereo not drawn),-2.66%
18,COc1ccc(C[C@@H]2CN3C(=NC[C@@H]3Cc3ccc(O)cc3)N2C[C@H](C)NC(=O)CCC2CCCCC2)cc1,-80.6%
